In PubChem BioAssay one finds composite z-score and z-score data, which are given here for 5 molecules.

Assay [1] is described as follows: anti-His antibody binders, primary screen, artefact control for SMM control protein annotation, biochemical, small-molecule microarray, 635 nm fluorescence (AID 1128).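 Note: score merges feature fluorescence with signal-to-noise for each printed compound spot.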 Particulars: anti-His Alexa647 antibody binding, higher = more signal.
Assay [2] relates to Human papillomavirus type 1a E7 protein (residues 1-88). Nature of the assay: HPV1a E7 small-molecule binders, primary screen, biochemical, small-molecule microarray, residues 1-88, 635 nm (AID 1129). Particulars: small-molecule microarray binding, fluorescence 635 nm; higher = more signal.
In assay [3] the target is Focal adhesion kinase 1 (Homo sapiens) (UniProt Q05397). Nature of the assay: small-molecule microarray binders of FAK, primary screen, biochemical, 635/667 nm fluorescence, BSA, DTT (AID 1130).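 Note: composite of spot emission at 667 nm and signal to noise over triplicate slides.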 Particulars: PTK2 binding, 635 nm fluorescence, higher = more signal.
Focal adhesion kinase 1 (Homo sapiens), sequence (Q05397 whole entry, looked up): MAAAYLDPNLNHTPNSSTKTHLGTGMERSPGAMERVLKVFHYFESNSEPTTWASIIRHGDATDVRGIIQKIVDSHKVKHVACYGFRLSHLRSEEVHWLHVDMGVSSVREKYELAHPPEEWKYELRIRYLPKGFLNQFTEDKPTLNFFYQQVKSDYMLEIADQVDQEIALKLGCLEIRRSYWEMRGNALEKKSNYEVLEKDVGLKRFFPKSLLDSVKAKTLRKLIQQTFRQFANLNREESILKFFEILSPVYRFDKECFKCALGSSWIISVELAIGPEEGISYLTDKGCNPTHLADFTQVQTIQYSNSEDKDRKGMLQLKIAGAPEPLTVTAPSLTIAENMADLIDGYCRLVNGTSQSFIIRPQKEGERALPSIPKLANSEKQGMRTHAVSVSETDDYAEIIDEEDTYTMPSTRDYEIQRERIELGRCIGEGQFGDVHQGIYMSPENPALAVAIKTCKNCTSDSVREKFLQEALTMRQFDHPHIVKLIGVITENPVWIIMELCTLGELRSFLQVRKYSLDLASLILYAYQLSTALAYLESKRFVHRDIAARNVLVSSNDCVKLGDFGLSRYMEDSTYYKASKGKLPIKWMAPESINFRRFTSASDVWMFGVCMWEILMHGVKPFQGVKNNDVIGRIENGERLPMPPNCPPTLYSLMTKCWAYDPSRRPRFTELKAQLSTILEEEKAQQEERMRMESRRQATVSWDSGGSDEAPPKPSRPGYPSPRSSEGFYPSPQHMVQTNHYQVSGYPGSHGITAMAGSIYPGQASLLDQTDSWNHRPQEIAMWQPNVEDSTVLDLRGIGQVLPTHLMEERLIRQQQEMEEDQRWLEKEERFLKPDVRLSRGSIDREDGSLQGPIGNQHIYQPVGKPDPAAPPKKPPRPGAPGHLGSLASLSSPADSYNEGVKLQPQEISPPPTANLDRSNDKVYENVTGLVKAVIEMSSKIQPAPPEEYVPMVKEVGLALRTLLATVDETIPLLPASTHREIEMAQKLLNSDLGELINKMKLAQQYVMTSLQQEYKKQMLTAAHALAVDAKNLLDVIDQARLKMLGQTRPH
Assay [4] relates to Fibrinogen (Alexa647-labelled). Nature of the assay: fibrinogen binders on compound microarrays, profiling panel, artefact control for SMM control-protein annotation, biochemical, small-molecule microarray, 635/667 nm fluorescence (AID 1131).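 Note: z-score merges 667 nm fluorescence with per-spot signal-to-noise over triplicate slides.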 To be noted: fibrinogen-A647 binding fluorescence, higher = more signal.
Assay [5] concerns the target Follistatin (Homo sapiens) (UniProt P19883). The assay is described as follows: follistatin binders on small-molecule microarrays, primary screen, biochemical, small-molecule microarray, 635/667 nm fluorescence (AID 1132). Particulars: FST binding, 635 nm fluorescence, higher = more signal.
For assay [6], the target named is Fibroblast growth factor 2 (Homo sapiens) (UniProt P09038). The assay is described as follows: FGF2 binders on small-molecule microarrays, primary screen, biochemical, small-molecule microarray, 635/667 nm fluorescence (AID 1133). Particulars: small-molecule microarray binding, FGF2, fluorescence 635/667; higher = more signal.
Fibroblast growth factor 2 (Homo sapiens), sequence (P09038 whole entry, looked up): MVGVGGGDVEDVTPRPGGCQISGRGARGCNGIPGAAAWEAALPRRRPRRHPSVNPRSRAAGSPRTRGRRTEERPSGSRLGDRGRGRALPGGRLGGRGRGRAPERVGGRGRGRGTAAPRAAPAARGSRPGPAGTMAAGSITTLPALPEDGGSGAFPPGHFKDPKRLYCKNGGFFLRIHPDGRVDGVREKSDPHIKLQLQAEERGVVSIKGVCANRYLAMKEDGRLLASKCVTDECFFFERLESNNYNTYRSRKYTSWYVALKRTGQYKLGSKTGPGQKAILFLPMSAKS
Assay [7] in a line: mitochondrial membrane potential change in A549 cells, profiling panel, cell-based, JC-1 fluorescence, basal, 24 h, 100 nL (AID 1138).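 Note: A549 lung adenocarcinoma cells under basal conditions with no added stimulus; test concentration not given here.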 To be noted: higher = more signal.
The test system of a further assay is Lefty1. Nature of the assay: Lefty1 binders on small-molecule microarrays, primary screen, biochemical, small-molecule microarray, 635/667 nm fluorescence (AID 1139). Particulars: small-molecule microarray binding, fluorescence 635/667; higher = more signal.
Assay [8] has as its system wheat germ agglutinin (Triticum aestivum), Alexa647-labelled. Nature of the assay: wheat germ agglutinin binders on compound microarrays, profiling panel, artefact control for SMM control-protein annotation, biochemical, small-molecule microarray, 635/667 nm fluorescence (AID 1140).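 Note: score merges 667 nm feature emission with signal to noise over triplicate slides.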 Particulars: WGA-A647 binding, 635 nm fluorescence, higher = more signal.
Assay [9] has as its target Luciferin 4-monooxygenase (Photinus pyralis) (UniProt P08659). The assay is described as follows: firefly luciferase enzyme inhibitors, primary screen, biochemical, luminescence, purified enzyme, 2006 set (AID 1141).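 Note: cell-free assay with purified firefly luciferase at 100 ng per well in PBS; test concentration not given here.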 To be noted: SteadyGlo luminescence, 30 min, higher = more signal, called active from +8 up or from −8 down.
Assay [10] relates to Wnt5a (protein binding on small-molecule microarray). Nature of the assay: Wnt5a binders on small-molecule microarray, primary screen, biophysical, 635/667 nm fluorescence (AID 1142).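 Note: fluorescence read at 667 nm with signal to noise per printed feature.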 To be noted: 635 nm fluorescence, higher = more signal.
Assay [11] in a line: cell viability in Huh7 cells, primary screen, cytotoxicity control for HCV replication inhibitor project, CellTiter-Glo luminescence, basal, 48 h (AID 1143).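 Note: Huh7 hepatoma cells carrying a hepatitis C replication reporter with no stimulus; test concentration not given here.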 To be noted: Huh7 HCV replicon, higher = more signal, called active from +8 up or from −8 down. For orientation: Cellular ATP, detected with luciferase, serves as a proxy for viable cell number.
Assay [12] is described as follows: P. aeruginosa biofilm formation inhibitors, primary screen, PAO1 strain, BacTiter-Glo luminescence, LB-PBS (AID 1144). To be noted: 12 h, higher = more signal.
Assay [13] can be described thus: CREB reporter modulators without forskolin, primary screen, cell-based, PC12, CRE-LacZ reporter, unstimulated (AID 1145). To be noted: no forskolin, luminescence, 4.5 h, higher = more signal, called active from +8 up or from −8 down.
Assay [14] can be described thus: CREB reporter modulators under forskolin, primary screen, cell-based, PC12, CRE-LacZ reporter, forskolin-stimulated (AID 1146).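 Note: PC12 cells with 6xCRE LacZ reporter stimulated by forskolin 10 µM; beta-galactosidase reporter signal reflecting CREB driven transcription.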 To be noted: luminescence, 4.5 h, higher = more signal, called active from +8 up or from −8 down.
In assay [15] the target is Streptavidin (Streptomyces avidinii) (UniProt P22629). The assay is described as follows: streptavidin binders on small-molecule microarray, primary screen, artefact control for SMM compound annotation, biophysical, 635/667 nm fluorescence (AID 1147).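 Note: signal reflects streptavidin binding to arrayed compounds as a control protein.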 Particulars: streptavidin binding, higher = more signal.
Streptavidin (Streptomyces avidinii), sequence (P22629 whole entry, looked up): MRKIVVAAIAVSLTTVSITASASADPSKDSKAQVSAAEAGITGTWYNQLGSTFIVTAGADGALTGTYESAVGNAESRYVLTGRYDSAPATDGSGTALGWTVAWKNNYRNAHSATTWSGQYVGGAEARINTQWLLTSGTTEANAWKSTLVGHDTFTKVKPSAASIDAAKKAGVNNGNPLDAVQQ
Assay [16] can be described thus: small-molecule binders of probe aInhba, primary screen, biochemical, small-molecule microarray, 635/667 nm fluorescence (AID 1148).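 Note: score merges 667nm spot fluorescence with signal-to-noise for antibody binding to printed compounds.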 Particulars: higher = more signal.
Assay [17] addresses Torsin-1A (Homo sapiens) (UniProt O14656). Nature of the assay: torsin A binders from cell lysate, primary screen, small-molecule microarray, wild-type, 635/667 nm (AID 1149). Particulars: COS7 hTOR1A-WT lysate, 635 nm fluorescence, higher = more signal.
Assay [18] shares this target. Nature of the assay: small-molecule binders of mutant TOR1A in lysate, primary screen, cell lysate, small-molecule microarray, COS7 lysate, 635/667 nm fluorescence (AID 1150).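 Note: score pools 667 nm emission and signal to noise measuring lysate protein binding.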 To be noted: COS7 hTOR1A mutant lysate, 635 nm fluorescence, higher = more signal.
Assay [19] relates to Sonic hedgehog protein (Shh). The assay is described as follows: small-molecule binders of Shh protein, primary screen, biochemical, small-molecule microarray, 635/667 nm fluorescence (AID 1151).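 Note: Shh protein binding to compounds spotted on small-molecule microarray slides; score combines spot fluorescence intensity with signal-to-noise across triplicate slides.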 Particulars: small-molecule microarray binding, 635 nm fluorescence; higher = more signal.

Each structure is given as a SMILES string. The source made the active and inactive calls. Unless noted, the rule behind the calls is not given here.

Follistatin (Homo sapiens), sequence (P19883 whole entry, looked up): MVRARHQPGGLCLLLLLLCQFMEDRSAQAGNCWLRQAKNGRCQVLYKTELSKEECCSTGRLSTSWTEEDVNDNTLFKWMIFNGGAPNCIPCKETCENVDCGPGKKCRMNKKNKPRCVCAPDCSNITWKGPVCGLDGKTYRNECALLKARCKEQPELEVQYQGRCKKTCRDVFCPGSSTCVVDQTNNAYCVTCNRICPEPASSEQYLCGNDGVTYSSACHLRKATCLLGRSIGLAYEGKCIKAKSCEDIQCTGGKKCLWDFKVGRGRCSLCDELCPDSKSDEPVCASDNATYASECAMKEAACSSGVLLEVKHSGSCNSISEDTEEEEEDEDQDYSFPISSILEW
Luciferin 4-monooxygenase (Photinus pyralis), sequence (P08659 whole entry, looked up): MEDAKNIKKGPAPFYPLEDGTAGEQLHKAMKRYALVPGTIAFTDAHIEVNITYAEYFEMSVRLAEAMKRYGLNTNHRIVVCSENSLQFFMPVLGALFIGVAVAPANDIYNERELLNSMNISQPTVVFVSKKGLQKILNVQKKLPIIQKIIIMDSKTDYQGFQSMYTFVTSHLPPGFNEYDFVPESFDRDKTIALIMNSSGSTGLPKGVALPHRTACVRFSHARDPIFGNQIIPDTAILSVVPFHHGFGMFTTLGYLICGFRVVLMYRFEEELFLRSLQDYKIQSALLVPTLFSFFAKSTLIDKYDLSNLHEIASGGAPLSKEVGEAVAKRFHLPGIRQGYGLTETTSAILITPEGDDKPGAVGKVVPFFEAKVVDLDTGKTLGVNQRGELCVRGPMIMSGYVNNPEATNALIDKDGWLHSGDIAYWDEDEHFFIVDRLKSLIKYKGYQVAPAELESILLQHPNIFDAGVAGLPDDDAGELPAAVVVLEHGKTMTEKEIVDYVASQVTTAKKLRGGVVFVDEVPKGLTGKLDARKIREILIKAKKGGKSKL
Torsin-1A (Homo sapiens), sequence (O14656 whole entry, looked up): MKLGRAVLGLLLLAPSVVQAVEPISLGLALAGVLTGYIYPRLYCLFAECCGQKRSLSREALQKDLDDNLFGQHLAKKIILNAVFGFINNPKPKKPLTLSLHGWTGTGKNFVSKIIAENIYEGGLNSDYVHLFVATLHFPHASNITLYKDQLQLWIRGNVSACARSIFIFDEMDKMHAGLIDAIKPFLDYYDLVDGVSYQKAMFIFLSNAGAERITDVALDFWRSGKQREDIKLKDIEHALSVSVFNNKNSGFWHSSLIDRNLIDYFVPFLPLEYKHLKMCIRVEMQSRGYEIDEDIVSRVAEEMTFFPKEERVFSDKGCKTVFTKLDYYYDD

Take `C=C(CCCC)C(=O)CC[C@H](OC(C)=O)c1ccc(CO)o1`: the composite z-score was -0.273 in [1]; 0.228 in assay [2]; -0.0408 in assay [3]; -0.332 in [4]; 1.03 in [5]; 0.361 in [6]. Besides, the composite z-score in the assay with Lefty1 is 0.861; in assay [8], -0.276; in assay [10], 0.0631; in assay [15] it was -0.264; in assay [16], -0.0427; with Torsin-1A (Homo sapiens) [17] it was -0.423. The composite z-score in the assay with Torsin-1A (Homo sapiens) [18] was found to be 0.794; in assay [19] it was 1.99. The z-score was -0.0332 in assay [7]; -1.77 (inactive) in assay [9]; -3.11 (inactive) in [11]; -0.312 (inactive) in assay [12]; 0.508 (inactive) in [13]; -0.79 (inactive) in assay [14].

In the case of `[N-]=[N+]=Nc1ccccc1[C@@H]1OC(c2ccc(OCCCO)cc2)=N[C@]1(CCS(=O)(=O)c1ccccc1)C(=O)N1CCCCC1`, the composite z-score stood at 2.13 in assay [1]; 1.23 in assay [2]; 0.539 in assay [3]; 0.998 in assay [4]; 1.29 in assay [5]; 0.234 in assay [6]. Moreover, the composite z-score in the assay on Lefty1 is -0.0697; in assay [8], 1.42; in assay [10], 0.626; in assay [15], 1.45; in [16], 0.453; with Torsin-1A (Homo sapiens) [17], 1.09. Besides, the composite z-score is 0.736 in the assay with Torsin-1A (Homo sapiens) [18] and -0.394 in assay [19]. Further, the z-score was -0.0343 in assay [7]; -9.85 (active) in assay [9]; -2.42 (inactive) in assay [11]; 0.0668 (inactive) in assay [12]; 1.43 (inactive) in [13]; -0.642 (inactive) in assay [14].

As to `CCCC[C@H]1OB(O)C[C@H]2C1=C(C)Cn1c(=O)n(-c3ccccc3)c(=O)n12`, the composite z-score was 0.247 in assay [1]; 0.299 in assay [2]; -0.144 in [3]; -0.0265 in assay [4]; 0.415 in [5]; 0.321 in assay [6]. The composite z-score with Lefty1 is 0.493; in assay [8], 0.0939; in [10], 0.0677; in assay [15], -0.124; in [16], 0.0301; with Torsin-1A (Homo sapiens) [17] it was 0.363. For the same molecule, the composite z-score with Torsin-1A (Homo sapiens) [18] was -0.0931; in assay [19], 0.759. The z-score is -0.281 in assay [7]; 0.169 (inactive) in [9]; 0.007 (inactive) in [11]; -0.444 (inactive) in assay [12]; 0.222 (inactive) in assay [13]; -0.251 (inactive) in assay [14].

For the molecule `COCCOC(=O)N1C(=O)[C@@]2(c3cc(C#CCCO)ccc31)[C@H](c1ccc(O)cc1)N1[C@H](c3ccccc3)[C@H](c3ccccc3)OC(=O)[C@H]1[C@@H]2C(=O)N1CCCCCCC1`, the composite z-score in [1] came to 2.4; in assay [2], 1; in assay [3] it was 0.855; in assay [4], 0.771; in [5] it was 1.43; in assay [6], 1.6. Further, the composite z-score stood at 1.21 in the assay on Lefty1; 1.06 in assay [8]; 0.799 in assay [10]; 0.825 in assay [15]; 0.62 in [16]; 0.705 with Torsin-1A (Homo sapiens) [17]. Moreover, the values for the composite z-score (in the assay with Torsin-1A (Homo sapiens) [18]; in [19]) were 0.667 and 1.65, respectively. Also, the z-score in assay [7] is -0.183; in [9], -0.179 (inactive); in assay [11], -0.883 (inactive); in assay [12] it was -0.569 (inactive); in [13], 0.568 (inactive); in [14], -0.268 (inactive).

As for `O=C1C[C@@](C(=O)O)(c2ccc([N+](=O)[O-])cc2)[C@@H](c2ccc(CO)cc2I)N1C1CCCCC1`, the composite z-score in assay [1] amounted to 0.806; in [2], 0.796; in assay [3] it was 0.113; in [4], 0.873; in assay [5], 0.539; in [6], 0.293. For the same molecule, the composite z-score with Lefty1 is 0.471; in [8] it was 0.832; in [10] it was 0.45; in assay [15] it was 0.988; in [16], 0.0905; with Torsin-1A (Homo sapiens) [17], -0.757. For the same molecule, the composite z-score with Torsin-1A (Homo sapiens) [18] is 0.206; in [19], -0.196. For the same molecule, the z-score in assay [7] is -0.706; in assay [9], -0.411 (inactive); in [11], -4.77 (inactive); in [12], -2.27 (inactive); in assay [13], -0.619 (inactive); in assay [14] it was -0.598 (inactive).
